The nature of test [1]: inhibitors of TNFa-induced NFkB p65 translocation, primary screen, imaging, HUVEC, MLSMR starter and 10KST1 sets (AID 438;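 active = inhibition above 20% together with a positive visual image hit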;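 note: compound added about 3h40 before a 20 min TNFalpha stimulation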;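 for inhibition: signal is the nuclear over cytoplasmic p65 intensity ratio per well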). The following applies: HUVEC TNFa-induced p65 nuclear translocation; cell count: measured here: nuclei count (cytotoxicity indicator), at 2.08 µM; inhibition: at 2 µM, stronger effect = higher value, 0% TNFa-plus-vehicle, 100% no-TNFa wells.
Test [2] can be described thus: reduction of polyQ htt aggregates in cells – imaging, exon1htt(103Q)mCFP cells, high-content imaging, primary screen (AID 483;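 active = visual image review flags a hit and inhibition of aggregation exceeds 20%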;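 note: compound exposure lasted 3 days before fixation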;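 for nuclei count: percent of the per-plate median nuclei count of sample wells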). The note with it: exon1htt(103Q)mCFP cell line, aggregate imaging, at 2 µM; inhibition of aggregation: stronger effect = higher value; nuclei count: measured here: cell count, toxicity.
Test [3] in a line: endothelial E-selectin expression blockers – imaging, HUVEC, immunofluorescence, MLSMR starter and 10KST1 sets, primary screen (AID 487;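 active = visually confirmed hit in the image check and inhibition above 20%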;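 for inhibition: signal is fraction of cell area covered by stained E-selectin grains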;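 for nuclei count: 100% = median nuclei count of all wells on the same plate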). The following applies: HUVEC TNFalpha-induced E-selectin immunofluorescence imaging, at 2 µM; inhibition: stronger effect = higher value; nuclei count: measured here: cell number, toxicity.
Test [4] can be described thus: Primary imaging screen for DUSP6 inhibitors that restore phospho-Erk in transfected HeLa cells, chemical complementation (AID 609;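 active = compounds giving at least 50% inhibition in the cell-based MKP-3 phosphatase rescue imaging test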;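 for inhibition: phospho-Erk level distribution per well compared with pooled transfected vehicle control wells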). The following applies: HeLa MKP-3 transfected, phospho-Erk imaging KS statistic, at 10 µM, cells stimulated with TPA for 15 min.
The target in test [5] is Dual specificity protein phosphatase 6 (Homo sapiens) (UniProt Q16828). Described as above. The note with it: HeLa MKP-3 transfected, phospho-Erk imaging KS statistic; at 10 µM; stronger effect = higher value; cells stimulated with TPA for 15 min.
The target in test [6] is Voltage-gated potassium channel subunit beta-2 (Rattus norvegicus) (UniProt P62483). Nature of the test: inhibitors of rat Kvbeta2 reductase activity – biochemical, NADPH fluorescence, primary screen (AID 622;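 active = fluorescence slope higher than the sample average by over 3 SD, cut at about -0.22 in these data, passing the limit was not always enough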;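 note: slope of raw intensity against log time taken from 70 to 1610 s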). The note with it: recombinant KvBeta, 4-cyanobenzaldehyde reduction, at 10 µM, stronger effect = higher value.
Test [7] shares this target. Nature of the test: enhancers of rat Kvbeta2 NADPH turnover – biochemical, NADPH fluorescence, primary screen (AID 623;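 active = NADPH fluorescence slope more negative than the mean of all samples by about 3 SD, 99.7% confidence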;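 note: fluorescence intensity change per second fitted from 20 to 320 s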). The following applies: Recombinant KvBeta, NADPH fluorescence decrease slope, 10 min; at 10 µM; stronger effect = lower value.
Test [8] addresses Alpha-2C adrenergic receptor (Homo sapiens) (UniProt P18825). Nature of the test: compounds altering alpha2C-coupled GIRK flux – cell-based, HEK293 alpha2C/GIRK1/2, thallium flux, primary screen (AID 624).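 Note: slope of fluorescence ratio to pre-addition baseline per second over 15 to 24 s.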 The following applies: thallium flux BTC fluorescence, at 10 µM, actives lie on both sides.
Test [9] in a line: inhibitors of larval lipid processing in zebrafish, primary screen, whole organism, PED6 fluorescence, gall bladder and intestine (AID 686;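 active = a full or partial loss of lipid-probe fluorescence in the fish gall bladder, intestine or both, judged by eye; inactive = no fluorescence loss, or compound toxic to the fish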;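 note: larvae 5 to 7 days old with five fish per well; signal comes from phospholipase A2 cleavage of quenched PED6 carried via bile; overnight exposure to compound and PED6 before scoring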). The following applies: Zebrafish larvae PED6 lipid processing, fluorescence scoring; screened at 20 µM (by protocol).
Test [10] can be described thus: loss of swimming-algae plug formation – whole organism, Chlamydomonas reinhardtii, WT vs cilia-less mutant, absorbance, 96-well, primary screen (AID 463189;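 active = inhibition at or above 50% relative to wild type and mutant plate controls; inactive = inhibition below 50%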;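 note: 0% = wild type cc124 cells in DMSO and 100% = ciliumless bld1 mutant cells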). The note with it: Chlamydomonas reinhardtii gravitaxis, OD600 absorbance, 2 days; at 10 µM; stronger effect = higher value.
Test [11] can be described thus: blockers of RIG-like receptor reporter activation – cell-based, Sendai virus stimulus, luciferase, 10K MLSCN set, TLR/RLR signaling modifier project, primary screen (AID 602276;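 active = inhibition at or above 50% at 10 µM; inactive = inhibition below 50%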;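 note: firefly luciferase from ISG56 promoter only with Renilla not read in this screen; 0% = Sendai virus plus DMSO and 100% = medium plus DMSO without virus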). The following applies: HEK293 RL24 IRF3 luciferase reporter, at 10 µM, stronger effect = higher value. (In general: In a reporter assay the amount or activity of a reporter protein is the signal.)
Test [12] in a line: TLR3 IRF3 reporter activation blockers – cell-based, poly I:C stimulus, luciferase, 10K MLSCN set, primary screen (AID 602277;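 active = inhibition of the reporter signal at or above 50%; inactive = inhibition below 50%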). The following applies: HEK293-TLR3 RL24 IRF3 luciferase reporter, at 10 µM, stronger effect = higher value.
[13] abbreviates: measured here: cell density z-score.
[14] abbreviates: measured here: nuclear c-Myc green intensity z-score.
Setting [15] is: measured here: nuclear pErk red intensity z-score, stronger effect = higher value.

Calls of active or inactive are those of the source.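 Rule for the calls, unless noted: active = fluorescence slope after compound addition differing from the mean of all screened samples at 99.7% confidence, in either direction; inactive = the rest.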

Chain of Dual specificity protein phosphatase 6 (Homo sapiens) (Q16828 whole entry, looked up): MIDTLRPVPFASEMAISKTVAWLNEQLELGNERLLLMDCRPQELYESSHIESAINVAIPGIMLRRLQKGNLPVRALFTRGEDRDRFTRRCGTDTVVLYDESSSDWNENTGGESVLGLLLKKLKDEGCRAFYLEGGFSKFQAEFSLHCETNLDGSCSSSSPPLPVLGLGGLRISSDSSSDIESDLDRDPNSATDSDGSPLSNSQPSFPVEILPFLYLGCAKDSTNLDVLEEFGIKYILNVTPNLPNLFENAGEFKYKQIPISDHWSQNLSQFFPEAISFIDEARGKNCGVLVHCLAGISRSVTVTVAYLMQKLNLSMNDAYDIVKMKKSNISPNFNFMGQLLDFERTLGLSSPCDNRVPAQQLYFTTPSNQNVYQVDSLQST
Chain of Voltage-gated potassium channel subunit beta-2 (Rattus norvegicus) (P62483 whole entry, looked up): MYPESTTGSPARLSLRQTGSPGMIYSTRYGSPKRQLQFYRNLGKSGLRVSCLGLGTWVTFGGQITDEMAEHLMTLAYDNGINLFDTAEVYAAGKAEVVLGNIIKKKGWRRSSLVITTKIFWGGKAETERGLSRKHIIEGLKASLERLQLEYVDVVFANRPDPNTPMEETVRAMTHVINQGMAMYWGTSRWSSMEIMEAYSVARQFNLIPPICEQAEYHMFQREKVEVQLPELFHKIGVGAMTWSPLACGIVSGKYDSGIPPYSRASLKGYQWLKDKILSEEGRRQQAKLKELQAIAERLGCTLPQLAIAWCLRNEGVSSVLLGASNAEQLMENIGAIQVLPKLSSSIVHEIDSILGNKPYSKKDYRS
Chain of Alpha-2C adrenergic receptor (Homo sapiens) (P18825 whole entry, looked up): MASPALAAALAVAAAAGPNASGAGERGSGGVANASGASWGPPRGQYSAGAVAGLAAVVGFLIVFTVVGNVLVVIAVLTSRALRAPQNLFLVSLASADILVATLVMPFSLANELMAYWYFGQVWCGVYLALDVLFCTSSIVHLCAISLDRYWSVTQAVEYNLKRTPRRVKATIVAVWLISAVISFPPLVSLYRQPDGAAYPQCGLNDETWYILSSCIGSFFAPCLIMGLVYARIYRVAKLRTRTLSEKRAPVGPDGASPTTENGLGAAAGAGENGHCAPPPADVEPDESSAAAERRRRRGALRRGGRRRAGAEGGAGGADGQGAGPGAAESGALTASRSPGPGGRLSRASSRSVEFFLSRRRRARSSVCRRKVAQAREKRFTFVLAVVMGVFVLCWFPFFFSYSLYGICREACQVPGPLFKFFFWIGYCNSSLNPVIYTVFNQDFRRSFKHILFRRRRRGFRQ

Turning to `CC(=O)OCC(=O)[C@@]12OC3(CCCC3)O[C@@H]1C[C@H]1[C@@H]3CCC4=CC(=O)C=C[C@]4(C)[C@@]3(F)[C@@H](O)C[C@@]12C`, the cell count in [1] worked out at 609. For the same compound, the inhibition in [1] was -5.2% (inactive); in test [3], -15.3% (inactive); in [5], 5.42% (inactive); in [10], 22.1% (inactive); in [11], 8.27% (inactive); in [12], 39.3% (inactive). The inhibition of aggregation in test [2] is -15.8% (inactive). The nuclei count in [2] worked out at 51.6%; in test [3], 118%. Moreover, the z-score in test [4] (setting [13]) worked out at 0.724; in [4] (setting [14]), 0.328; in test [4] (setting [15]), 0.81. For the same compound, the fluorescence slope in [6] was -0.54 (inactive). The NADPH fluorescence slope in test [7] was -2.6e-05 (inactive). Further, the slope in [8] is 0.0055 (inactive). Besides, the result in [9] was inactive.
On to `CN(C)CCOC(=O)C(c1ccccc1)C1(O)CCCC1` (stereo not given), for which the cell count in [1] amounted to 635. The inhibition in test [1] is -7.2% (inactive); in test [3] it was -51% (inactive); in [5], -6.41% (inactive); in test [10] it was 13.5% (inactive); in test [11], 15.3% (inactive); in test [12] it was 45.7% (inactive). The inhibition of aggregation in test [2] is -8.5% (inactive). Moreover, the nuclei count in test [2] stood at 102%; in [3], 110%. For the same compound, the z-score in test [4] (setting [13]) worked out at 0.315; in [4] (setting [14]) it was 0.351; in test [4] (setting [15]), 1.54. For the same compound, in test [6], the fluorescence slope is -0.432 (inactive). Moreover, the NADPH fluorescence slope in test [7] was -7.3e-05 (inactive). Moreover, in [8], the slope is 0.00471 (inactive). In addition, the call in test [9] was inactive.
As to `CC(=O)OCC[N+](C)(C)C`, the cell count in [1] came out at 554. Further, the inhibition in test [1] was -8.9% (inactive); in test [3] it was -102% (inactive); in [5] it was -0.493% (inactive); in test [10] it was -4.51% (inactive); in test [11], 11.3% (inactive); in [12], 31.5% (inactive). For the same compound, the inhibition of aggregation in test [2] was 10.6% (inactive). Further, the results for the nuclei count in test [2] and in test [3] were 93.8% and 102%, respectively. In addition, the z-score in [4] (setting [13]) was -0.918; in [4] (setting [14]), -0.674; in test [4] (setting [15]), -0.99. The fluorescence slope in test [6] was -0.431 (inactive). Besides, in test [7], the NADPH fluorescence slope was 1.1e-05 (inactive). The slope in [8] was 0.0173 (active). The result in test [9] was inactive.
On to `CC(C)(C)OC(=O)N1CC=C2C(C#N)=C(N)C(C#N)(C#N)[C@H](c3cccnc3)[C@H]2C1`, for which, in [1], the cell count came out at 461. Moreover, the inhibition in [1] was -13.5% (inactive); in test [3] it was 28.8% (inactive); in [5] it was -0.624% (inactive); in test [10] it was 2.34% (inactive); in test [11] it was 11.2% (inactive); in test [12], 10.3% (inactive). The inhibition of aggregation in [2] was 45.1% (active). The nuclei count is 70.7% in test [2] and 112% in test [3]. Moreover, the results for the z-score in test [4] (setting [13]), in test [4] (setting [14]) and in test [4] (setting [15]) were -1.09, -0.413 and 0.348, respectively. For the same compound, the fluorescence slope in [6] was -0.387 (inactive). In test [7], the NADPH fluorescence slope was -4.5e-05 (inactive). For the same compound, the slope in test [8] was 0.00436 (inactive). Further, the compound was called inactive in test [9].
As to `CCOC(=O)CSC1=C(C#N)C(=O)NC(c2ccc(OC)c(OC)c2)S1` (stereo not given), the cell count in [1] amounted to 561. For the same compound, the inhibition in [1] is -4.2% (inactive); in [3], -41.1% (inactive); in test [5], -13.3% (inactive); in [10], -1.59% (inactive); in test [11] it was 12% (inactive); in test [12], 11.8% (inactive). Moreover, the inhibition of aggregation in test [2] is 12.1% (inactive). In addition, the nuclei count turned out to be 88.7% in test [2] and 135% in test [3]. In addition, the z-score in test [4] (setting [13]) was -1.42; in [4] (setting [14]), 2.48; in [4] (setting [15]), 0.606. For the same compound, the fluorescence slope in test [6] is -0.509 (inactive). For the same compound, in [7], the NADPH fluorescence slope is -5e-05 (inactive). For the same compound, the slope in test [8] was 0.00555 (inactive). For the same compound, the compound was classed as inactive in [9].
With `S=C(N=Nc1ccccc1)NNc1ccccc1`, the cell count in test [1] is 456. The inhibition was -24.6% (inactive) in test [1]; -51.9% (inactive) in test [3]; -2.46% (inactive) in [5]; 12.8% (inactive) in [10]; -11.4% (inactive) in [11]; -44.3% (inactive) in [12]. Further, in test [2], the inhibition of aggregation was 15.4% (inactive). In addition, the nuclei count in [2] stood at 97.4%; in test [3], 122%. For the same compound, the figures for the z-score in test [4] (setting [13]), in test [4] (setting [14]) and in [4] (setting [15]) were 0.583, -0.233 and 0.888, respectively. Besides, the fluorescence slope in test [6] is -0.552 (inactive). Also, the NADPH fluorescence slope in [7] is -4.2e-05 (inactive). Also, the slope in test [8] was 0.0111 (inactive). For the same compound, the outcome in [9] was inactive.
Regarding `C[C@H](CCC(=O)O)[C@H]1CC[C@H]2[C@@H]3C(=O)C[C@@H]4CC(=O)CC[C@]4(C)[C@H]3CC(=O)[C@]12C`, the cell count in test [1] was 606. Further, the inhibition in test [1] is -9.6% (inactive); in test [3], -37.7% (inactive); in [5], 3.45% (inactive); in [10], 9.63% (inactive); in [11], 14.6% (inactive); in test [12], 33.2% (inactive). For the same compound, the inhibition of aggregation in [2] is 5.8% (inactive). The nuclei count in test [2] is 102%; in test [3] it was 138%. Moreover, the z-score in [4] (setting [13]) is -0.246; in test [4] (setting [14]), -0.125; in [4] (setting [15]) it was -0.32. Moreover, in [6], the fluorescence slope was -0.45 (inactive). In test [7], the NADPH fluorescence slope is 5.4e-06 (inactive). In addition, the slope in test [8] was 0.00499 (inactive). In addition, in test [9], the result was inactive.
For `O=C(COc1ccccc1)Nc1ccc(-c2nnc(-c3ccco3)o2)cc1`, the cell count in test [1] came to 458. Also, the inhibition was -4.3% (inactive) in [1]; -252% (inactive) in [3]; 3.97% (inactive) in test [5]; -15.4% (inactive) in [10]; -55.4% (inactive) in test [11]; -103% (inactive) in test [12]. Besides, the inhibition of aggregation in test [2] is 7.5% (inactive). Further, the nuclei count in test [2] turned out to be 101%; in test [3], 102%. In addition, the figures for the z-score in test [4] (setting [13]), in [4] (setting [14]) and in test [4] (setting [15]) were -2.58, 1.43 and -0.658, respectively. Further, in [6], the fluorescence slope is -0.499 (inactive). In addition, the NADPH fluorescence slope in test [7] is -2.1e-05 (inactive). Further, the slope in test [8] is 0.00796 (inactive). Further, the outcome in test [9] was inactive.
As for `Brc1cccc(-c2cnc3n2CCCCC3)c1`, the cell count in [1] came to 517. In addition, the inhibition is -12.1% (inactive) in [1]; -58.1% (inactive) in test [3]; -8.95% (inactive) in [5]; 59.2% (active) in [10]; -2.77% (inactive) in [11]; -38% (inactive) in test [12]. The inhibition of aggregation in test [2] was 5.1% (inactive). Besides, the values for the nuclei count in test [2] and in [3] were 76.5% and 139%, respectively. Further, the z-score is 0.246 in test [4] (setting [13]), -0.612 in test [4] (setting [14]) and 1.65 in test [4] (setting [15]). In test [6], the fluorescence slope is -0.446 (inactive). Moreover, the NADPH fluorescence slope in [7] was -0.000303 (inactive). Also, the slope in [8] was 0.00481 (inactive). For the same compound, in test [9], the compound was called inactive.
For the compound `CSC1=C(C#N)C(C)CC(=O)N1` (stereo not given), the cell count in [1] was found to be 552. In addition, the inhibition in test [1] was -5.8% (inactive); in test [3], 1.9% (inactive); in test [5], -5.89% (inactive); in test [10], 19.4% (inactive); in test [11], 13.8% (inactive); in test [12], 12.5% (inactive). The inhibition of aggregation in test [2] was -2% (inactive). The nuclei count in test [2] came to 112%; in [3], 108%. Also, the z-score in test [4] (setting [13]) is -0.957; in [4] (setting [14]) it was -0.437; in [4] (setting [15]), 0.604. For the same compound, the fluorescence slope in test [6] is -0.51 (inactive). The NADPH fluorescence slope in [7] is -6.2e-05 (inactive). In addition, the slope in test [8] is 0.00463 (inactive). For the same compound, in [9], the result was inactive.

The term inhibition denotes the relative decrease from the control value, in per cent.

Values taken from PubChem BioAssay.
